# PubChem BioAssay AID623943 (Vanderbilt Specialized Chemistry Center, 2012)
# Activity calls are given as the source filed them.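 Rule for the calls: active = response changes with concentration, giving a dose-dependent curve as judged by the depositor; inactive = the rest, with no dose-dependent response.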
# Biological target: Muscarinic acetylcholine receptor M3 (Rattus norvegicus) (UniProt P08483)
# Experiment: rat M3 muscarinic receptor PAM counter-screen, SAR follow-up, selectivity assay for M4 PAM optimization project, CHO-K1 cells, calcium fluorescence, ACh EC20 (AID 623943)
# Conditions: CHO-K1 rM3, calcium fluorescence, PAM mode with ACh EC20; series mostly up to 30 µM
row,SMILES,outcome
1,Cc1nc2sc(C(=O)NCc3ccncc3)c(N)c2c(C)c1Cl,inactive
2,Cc1nc2sc(C(=O)NCc3ccccc3)c(N)c2c(C)c1Cl,inactive
3,Cc1nc2sc(C(=O)NCc3ccc4c(c3)OCO4)c(N)c2c(C)c1Cl,inactive
4,Cc1nc2sc(C(=O)NCc3nccs3)c(N)c2c(C)c1Cl,inactive
5,Cc1nc2sc(C(=O)NCc3cccc(F)c3F)c(N)c2c(C)c1Cl,inactive
6,Cc1nc2sc(C(=O)NCc3ccncn3)c(N)c2c(C)c1Cl,inactive
7,Cc1nc2sc(C(=O)NCc3cccnc3)c(N)c2c(C)c1Cl,inactive
8,COc1ccc(C)c2sc(NC(=O)c3ccncc3)nc12,inactive
9,Cc1nc2sc(C(=O)NCCc3ccncc3)c(N)c2c(C)c1Cl,inactive
10,Cc1nc2sc(C(=O)NC3CC3)c(N)c2c(C)c1Cl,inactive
